Holding throughout (assay): DAPPL (digital affinity profiling via proximity ligation, sequencing); 10 mM Tris-HCl pH 7.5, 50 mM NaCl, 1 mM DTT, 4% glycerol, room temperature, 30 min; GST-TFs on glutathione beads, 16-mer random dsDNA library, 0.1% formaldehyde crosslink after washing; high values mean tight binding
Test [1] has as its target T1, FEV (Homo sapiens, UniProt Q99581 1-238).
T1 sequence: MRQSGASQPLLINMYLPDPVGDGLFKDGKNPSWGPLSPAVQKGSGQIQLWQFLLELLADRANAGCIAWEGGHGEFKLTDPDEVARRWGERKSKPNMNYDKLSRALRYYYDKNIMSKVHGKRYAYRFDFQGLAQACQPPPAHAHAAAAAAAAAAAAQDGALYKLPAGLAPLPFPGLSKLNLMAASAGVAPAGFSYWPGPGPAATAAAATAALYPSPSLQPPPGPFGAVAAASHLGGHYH
The settings on record: protein: recombinant; tags: N-terminal GST; dsDNA, one strand shown. Put shortly:
(§1)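 A tag-only sample was pooled with DNA-barcoded human transcription factors that had been expressed in yeast as GST fusions and captured on glutathione beads. The pools were incubated for 30 min at room temperature with 200 nmole of a random double-stranded 16-mer DNA library in Tris/NaCl/DTT/glycerol buffer, then washed, crosslinked with 0.1% formaldehyde, proximity-ligated (BsaI/T4 ligase, 1 h, 37 °C), PCR-amplified and sequenced on an Illumina NextSeq500. Binding signal is each hexamer's read frequency for a factor divided by its frequency for the tag-only sample.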

For test [2], the target named is ETV5 (Homo sapiens, UniProt P41161 1-510). The settings on record: protein: recombinant; tags: N-terminal GST; dsDNA, one strand shown. Put shortly: as §1
For test [3], the target named is HSF1 (Homo sapiens, UniProt Q00613 1-529). The settings on record: protein: recombinant; tags: N-terminal GST; chain copies: 3; dsDNA, one strand shown. Put shortly: as §1
In test [4] the target is T2, SPIC (Homo sapiens, UniProt Q8N5J4 1-248).
T2 sequence: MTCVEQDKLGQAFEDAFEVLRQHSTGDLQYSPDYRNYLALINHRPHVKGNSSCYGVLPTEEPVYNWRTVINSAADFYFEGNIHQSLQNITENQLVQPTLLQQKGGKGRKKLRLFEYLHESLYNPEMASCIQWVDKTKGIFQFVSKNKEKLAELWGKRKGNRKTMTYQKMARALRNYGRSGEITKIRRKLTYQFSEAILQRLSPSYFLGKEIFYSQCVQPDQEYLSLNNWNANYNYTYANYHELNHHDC
The settings on record: protein: recombinant; tags: N-terminal GST; dsDNA, one strand shown. Put shortly:
as §1

For test [5], the target named is ELF4 (Homo sapiens, UniProt Q99607 1-663). The settings on record: protein: recombinant; tags: N-terminal GST; dsDNA, one strand shown. Put shortly:
as §1

In test [6] the target is T3, ELK4 (Homo sapiens, UniProt P28324-2 1-405).
T3 sequence: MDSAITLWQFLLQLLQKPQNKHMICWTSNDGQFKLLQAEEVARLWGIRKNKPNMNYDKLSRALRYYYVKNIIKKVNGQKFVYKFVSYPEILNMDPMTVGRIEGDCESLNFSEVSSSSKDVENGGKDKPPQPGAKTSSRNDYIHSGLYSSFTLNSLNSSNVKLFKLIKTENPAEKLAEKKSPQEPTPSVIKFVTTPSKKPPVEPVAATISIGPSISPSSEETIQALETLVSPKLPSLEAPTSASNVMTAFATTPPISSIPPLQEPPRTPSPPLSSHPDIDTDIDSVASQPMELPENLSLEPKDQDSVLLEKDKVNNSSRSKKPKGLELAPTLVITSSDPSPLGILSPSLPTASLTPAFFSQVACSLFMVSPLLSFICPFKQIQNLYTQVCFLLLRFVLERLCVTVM
The settings on record: protein: recombinant; tags: N-terminal GST; dsDNA, one strand shown. Put shortly:
as §1

The target of test [7] is T4, ETV2 (Homo sapiens, UniProt O00321 1-342).
T4 sequence: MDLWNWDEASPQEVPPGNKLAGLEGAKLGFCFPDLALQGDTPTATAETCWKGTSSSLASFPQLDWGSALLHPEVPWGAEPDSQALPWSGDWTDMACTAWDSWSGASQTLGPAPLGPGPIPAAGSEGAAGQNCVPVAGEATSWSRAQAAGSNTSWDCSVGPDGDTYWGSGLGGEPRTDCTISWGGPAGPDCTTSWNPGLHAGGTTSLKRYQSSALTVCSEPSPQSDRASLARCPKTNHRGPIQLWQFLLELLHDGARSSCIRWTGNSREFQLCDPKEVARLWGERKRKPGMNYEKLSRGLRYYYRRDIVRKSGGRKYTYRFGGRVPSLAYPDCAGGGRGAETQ
The settings on record: protein: recombinant; tags: N-terminal GST; dsDNA, one strand shown. Put shortly:
as §1

Test [8] deals with T5, ELF3 (Homo sapiens, UniProt P78545 1-371).
T5 sequence: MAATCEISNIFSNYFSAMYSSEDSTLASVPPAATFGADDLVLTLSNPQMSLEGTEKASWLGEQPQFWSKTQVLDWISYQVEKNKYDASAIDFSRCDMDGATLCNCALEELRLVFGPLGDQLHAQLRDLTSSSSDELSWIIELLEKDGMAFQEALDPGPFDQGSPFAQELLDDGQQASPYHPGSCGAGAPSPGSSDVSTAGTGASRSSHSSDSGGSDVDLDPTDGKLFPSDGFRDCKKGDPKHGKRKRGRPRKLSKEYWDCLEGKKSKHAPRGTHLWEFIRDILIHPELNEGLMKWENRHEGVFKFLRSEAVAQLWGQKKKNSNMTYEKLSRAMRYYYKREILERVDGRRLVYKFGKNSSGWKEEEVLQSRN
The settings on record: protein: recombinant; tags: N-terminal GST; dsDNA, one strand shown. Put shortly:
as §1

Test [9] deals with CRX (Homo sapiens, UniProt O43186 1-299). The settings on record: protein: recombinant; tags: N-terminal GST; dsDNA, one strand shown. Put shortly: as §1
In test [10] the target is ETV1 (Homo sapiens, UniProt P50549 1-477). The settings on record: protein: recombinant; tags: N-terminal GST; dsDNA, one strand shown. Put shortly: as §1
Sequence of ETV1 (P50549 whole entry): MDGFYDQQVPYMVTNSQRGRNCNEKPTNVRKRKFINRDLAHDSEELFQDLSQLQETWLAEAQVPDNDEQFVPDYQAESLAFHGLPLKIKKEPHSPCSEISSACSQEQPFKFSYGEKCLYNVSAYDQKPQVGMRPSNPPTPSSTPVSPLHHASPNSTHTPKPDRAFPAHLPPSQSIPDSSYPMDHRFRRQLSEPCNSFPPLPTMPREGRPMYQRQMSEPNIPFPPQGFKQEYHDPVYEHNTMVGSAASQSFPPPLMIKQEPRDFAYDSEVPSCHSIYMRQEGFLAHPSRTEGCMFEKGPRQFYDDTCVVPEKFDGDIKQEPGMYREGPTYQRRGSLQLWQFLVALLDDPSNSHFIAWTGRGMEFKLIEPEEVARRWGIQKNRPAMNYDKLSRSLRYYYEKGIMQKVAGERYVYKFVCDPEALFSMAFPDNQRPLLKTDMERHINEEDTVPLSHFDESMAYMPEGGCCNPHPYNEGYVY

Sequence of HSF1 (Q00613 whole entry): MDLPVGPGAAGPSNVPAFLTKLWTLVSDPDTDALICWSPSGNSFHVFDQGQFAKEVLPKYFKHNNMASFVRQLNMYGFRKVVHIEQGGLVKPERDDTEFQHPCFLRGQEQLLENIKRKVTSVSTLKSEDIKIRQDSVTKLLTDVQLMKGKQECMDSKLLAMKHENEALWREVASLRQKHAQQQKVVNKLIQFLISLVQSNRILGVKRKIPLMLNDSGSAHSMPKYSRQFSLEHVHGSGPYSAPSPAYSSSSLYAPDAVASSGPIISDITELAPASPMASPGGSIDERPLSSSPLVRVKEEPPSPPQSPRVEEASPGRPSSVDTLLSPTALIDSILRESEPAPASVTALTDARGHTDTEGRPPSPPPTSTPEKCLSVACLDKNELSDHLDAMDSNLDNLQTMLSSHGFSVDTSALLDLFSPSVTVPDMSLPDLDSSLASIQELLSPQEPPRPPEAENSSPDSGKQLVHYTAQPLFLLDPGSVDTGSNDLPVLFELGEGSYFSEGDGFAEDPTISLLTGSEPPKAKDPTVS
Sequence of ELF4 (Q99607 whole entry): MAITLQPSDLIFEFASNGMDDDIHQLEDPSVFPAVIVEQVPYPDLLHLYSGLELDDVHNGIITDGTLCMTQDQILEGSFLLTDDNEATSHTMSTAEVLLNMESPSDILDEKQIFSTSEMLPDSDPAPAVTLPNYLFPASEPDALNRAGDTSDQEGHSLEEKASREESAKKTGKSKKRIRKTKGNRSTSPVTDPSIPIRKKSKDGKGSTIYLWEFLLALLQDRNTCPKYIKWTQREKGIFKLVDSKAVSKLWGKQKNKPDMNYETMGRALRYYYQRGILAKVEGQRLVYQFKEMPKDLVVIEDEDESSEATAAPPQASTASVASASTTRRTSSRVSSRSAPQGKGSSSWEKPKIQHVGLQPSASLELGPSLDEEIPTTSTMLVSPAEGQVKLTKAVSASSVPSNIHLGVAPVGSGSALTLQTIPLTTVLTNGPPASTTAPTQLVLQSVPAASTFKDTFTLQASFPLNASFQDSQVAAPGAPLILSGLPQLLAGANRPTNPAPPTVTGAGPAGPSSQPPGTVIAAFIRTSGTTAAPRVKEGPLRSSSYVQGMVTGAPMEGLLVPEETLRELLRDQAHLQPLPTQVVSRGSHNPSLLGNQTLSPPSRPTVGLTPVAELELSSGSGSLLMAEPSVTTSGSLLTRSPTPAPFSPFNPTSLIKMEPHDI
Sequence of CRX (O43186 whole entry): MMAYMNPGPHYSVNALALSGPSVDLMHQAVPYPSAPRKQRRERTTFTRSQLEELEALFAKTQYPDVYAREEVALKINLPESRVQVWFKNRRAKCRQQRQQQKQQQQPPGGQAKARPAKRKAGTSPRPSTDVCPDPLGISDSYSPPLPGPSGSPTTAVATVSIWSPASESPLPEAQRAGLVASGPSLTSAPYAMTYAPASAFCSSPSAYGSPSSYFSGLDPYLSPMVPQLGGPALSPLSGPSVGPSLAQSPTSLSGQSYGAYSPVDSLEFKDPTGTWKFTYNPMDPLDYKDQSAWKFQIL
Sequence of ETV5 (P41161 whole entry): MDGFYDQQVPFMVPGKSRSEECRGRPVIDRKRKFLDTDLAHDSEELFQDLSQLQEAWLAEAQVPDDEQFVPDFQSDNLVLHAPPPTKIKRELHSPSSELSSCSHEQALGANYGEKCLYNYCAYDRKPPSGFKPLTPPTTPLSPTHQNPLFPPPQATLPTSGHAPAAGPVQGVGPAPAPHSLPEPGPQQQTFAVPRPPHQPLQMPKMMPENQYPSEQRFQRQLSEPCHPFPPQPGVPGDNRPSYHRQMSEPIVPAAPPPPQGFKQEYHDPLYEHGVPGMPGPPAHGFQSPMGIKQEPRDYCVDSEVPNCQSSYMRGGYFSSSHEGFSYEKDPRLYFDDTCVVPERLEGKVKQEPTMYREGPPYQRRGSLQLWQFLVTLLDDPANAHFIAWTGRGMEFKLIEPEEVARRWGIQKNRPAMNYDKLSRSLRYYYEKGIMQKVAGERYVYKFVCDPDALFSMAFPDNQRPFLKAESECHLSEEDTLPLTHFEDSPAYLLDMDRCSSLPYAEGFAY

Turning to TATACA, the binding signal is 1.29 fold enrichment (6-mer frequency, TF over GST control) in test [1]; 1.35 fold enrichment (6-mer frequency, TF over GST control) in [2]; 1.27 fold enrichment (6-mer frequency, TF over GST control) in test [3]; 1.28 fold enrichment (6-mer frequency, TF over GST control) in test [4]; 1.37 fold enrichment (6-mer frequency, TF over GST control) in test [5]; 1.28 fold enrichment (6-mer frequency, TF over GST control) in test [6]. The binding signal in test [7] was 1.28 fold enrichment (6-mer frequency, TF over GST control); in test [8], 1.43 fold enrichment (6-mer frequency, TF over GST control); in test [9], 1.36 fold enrichment (6-mer frequency, TF over GST control); in [10], 1.43 fold enrichment (6-mer frequency, TF over GST control).

In the case of TAACCT, the binding signal in test [1] is 1.3 fold enrichment (6-mer frequency, TF over GST control); in [2], 1.29 fold enrichment (6-mer frequency, TF over GST control); in test [3] it was 1.44 fold enrichment (6-mer frequency, TF over GST control); in test [4] it was 1.17 fold enrichment (6-mer frequency, TF over GST control); in test [5], 1.33 fold enrichment (6-mer frequency, TF over GST control); in [6], 1.46 fold enrichment (6-mer frequency, TF over GST control). For the same sequence, the binding signal in [7] is 1.13 fold enrichment (6-mer frequency, TF over GST control); in test [8] it was 1.29 fold enrichment (6-mer frequency, TF over GST control); in test [9] it was 1.67 fold enrichment (6-mer frequency, TF over GST control); in test [10], 1.31 fold enrichment (6-mer frequency, TF over GST control).

For the sequence TTGCAT, the binding signal in test [1] was 1.35 fold enrichment (6-mer frequency, TF over GST control); in test [2], 1.39 fold enrichment (6-mer frequency, TF over GST control); in test [3], 1.3 fold enrichment (6-mer frequency, TF over GST control); in [4] it was 1.59 fold enrichment (6-mer frequency, TF over GST control); in test [5], 1.4 fold enrichment (6-mer frequency, TF over GST control); in [6], 1.31 fold enrichment (6-mer frequency, TF over GST control). In addition, the binding signal in [7] was 1.53 fold enrichment (6-mer frequency, TF over GST control); in test [8] it was 1.38 fold enrichment (6-mer frequency, TF over GST control); in [9] it was 1.33 fold enrichment (6-mer frequency, TF over GST control); in test [10] it was 1.5 fold enrichment (6-mer frequency, TF over GST control).

As for AACAAC, the binding signal is 1.26 fold enrichment (6-mer frequency, TF over GST control) in test [1]; 1.24 fold enrichment (6-mer frequency, TF over GST control) in [2]; 1.14 fold enrichment (6-mer frequency, TF over GST control) in test [3]; 1.2 fold enrichment (6-mer frequency, TF over GST control) in test [4]; 1.26 fold enrichment (6-mer frequency, TF over GST control) in test [5]; 1.27 fold enrichment (6-mer frequency, TF over GST control) in test [6]. In addition, the binding signal in [7] was 1.34 fold enrichment (6-mer frequency, TF over GST control); in test [8], 1.31 fold enrichment (6-mer frequency, TF over GST control); in test [9], 1.04 fold enrichment (6-mer frequency, TF over GST control); in test [10], 1.23 fold enrichment (6-mer frequency, TF over GST control).

As for ACCTAC, the binding signal in test [1] is 1.17 fold enrichment (6-mer frequency, TF over GST control); in [2], 1.13 fold enrichment (6-mer frequency, TF over GST control); in test [3], 1.07 fold enrichment (6-mer frequency, TF over GST control); in test [4], 1.13 fold enrichment (6-mer frequency, TF over GST control); in test [5] it was 1.24 fold enrichment (6-mer frequency, TF over GST control); in [6], 1.22 fold enrichment (6-mer frequency, TF over GST control). Besides, the binding signal in [7] is 1.23 fold enrichment (6-mer frequency, TF over GST control); in test [8] it was 1.29 fold enrichment (6-mer frequency, TF over GST control); in test [9] it was 1.02 fold enrichment (6-mer frequency, TF over GST control); in [10], 1.23 fold enrichment (6-mer frequency, TF over GST control).

Regarding TACACC, the binding signal in test [1] is 1.2 fold enrichment (6-mer frequency, TF over GST control); in test [2], 1.15 fold enrichment (6-mer frequency, TF over GST control); in test [3] it was 1.03 fold enrichment (6-mer frequency, TF over GST control); in [4] it was 1.3 fold enrichment (6-mer frequency, TF over GST control); in test [5] it was 1.22 fold enrichment (6-mer frequency, TF over GST control); in test [6], 1.16 fold enrichment (6-mer frequency, TF over GST control). For the same sequence, the binding signal in [7] was 1.19 fold enrichment (6-mer frequency, TF over GST control); in test [8], 1.11 fold enrichment (6-mer frequency, TF over GST control); in [9], 1.06 fold enrichment (6-mer frequency, TF over GST control); in [10] it was 1.25 fold enrichment (6-mer frequency, TF over GST control).

As for TTTTTC, the binding signal was 1.19 fold enrichment (6-mer frequency, TF over GST control) in [1]; 1.27 fold enrichment (6-mer frequency, TF over GST control) in [2]; 1.44 fold enrichment (6-mer frequency, TF over GST control) in [3]; 1.11 fold enrichment (6-mer frequency, TF over GST control) in test [4]; 1.32 fold enrichment (6-mer frequency, TF over GST control) in test [5]; 1.16 fold enrichment (6-mer frequency, TF over GST control) in test [6]. The binding signal in test [7] is 1.24 fold enrichment (6-mer frequency, TF over GST control); in test [8] it was 1.26 fold enrichment (6-mer frequency, TF over GST control); in test [9], 1.09 fold enrichment (6-mer frequency, TF over GST control); in test [10], 1.21 fold enrichment (6-mer frequency, TF over GST control).
